Reference: PubChem BioAssay (NCATS)
Values joined by “and” are separate entries in the source; they are usually repeats but may differ in a detail not shown here. Equal entries are not always repeated. Results filed as inconclusive are left out. Active and inactive are the calls of the source. The call rests on the fitted dose curve; in most records, active means well fitted curve in the direction sought with a large enough effect; inconclusive means small, poorly fitted or top-dose-only effect, or another doubt; inactive means no such curve, though single readings can be large; an effect the other way counts as inactive or inconclusive.

How the values were obtained:
Tov-21-G = assay: Primary qHTS to identify gynecologic anti-cancer compounds using libraries of approved drugs and bioactive compounds (AID 1345084); conditions: Gynecologic cancer cell panel viability, ATPlite luminescence, 48 h; series mostly up to 57.5 µM; further: nearly all actives have a fitted effect of over 55% in size
In short: (§1)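 Measured: luminescence after ATPlite addition (15 min, RT). Exposure: 48 h, 37 C, 5% CO2.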

Tov112D = assay: as above; conditions: Gynecologic cancer cell panel viability, ATPlite luminescence, 48 h; series mostly up to 57.5 µM
In short: as §1

[1] = Drug repurposing screens with cells derived from glioblastoma tumor samples (AID 1345199); conditions: GBM patient neurospheres viability, ATP luminescence, 48 h; further: nearly all actives have a fitted effect of over 40% in size; further: potency means the concentration at half of the fitted maximal effect
In short: (§2)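 Primary testing used CD133+ neurospheres from four GBM patients, seven concentrations, 48 h exposure and ATP-based viability; confirmation added three slower-growing patient lines.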

astro = assay: as above; conditions: viability, ATP luminescence, 48 h; series mostly up to 45.9 µM
In short: as §2

[2] = at 45.9 µM (top of the series), tumour line B
[3] = at 45.9 µM (top of the series), tumour line D
[4] = at 46 µM (top of the series), tumour line A
[5] = at 46.1 µM (top of the series), tumour line C
[6] = at 20 µM (top of the series), tumour line C
[7] = at 21.2 µM (top of the series), tumour line B
[8] = at 21.2 µM (top of the series), tumour line D
[9] = at 21.3 µM (top of the series), tumour line A
On the % scale 0 is the no-effect control and ±100 the full control effect.

CC(=O)NC(Cc1ccccc1)C(=O)O (stereo unspecified)
inactive: Potency (Tov-21-G) | Potency (Tov112D) | activity, negative = cell killing [1, 2] -12.3% | activity, negative = cell killing [1, 3] -6.53% | activity, negative = cell killing [1, 4] -20.1% | activity, negative = cell killing [1, 5] -23.9% | Potency (astro)

C[C@](N)(Cc1ccc(O)cc1)C(=O)O
inactive: activity change, negative = cytotoxicity (Tov-21-G) -3.06% [at 6.55 µM] | activity change, negative = cytotoxicity (Tov112D) 0.865% [at 6.55 µM] | activity, negative = cell killing [1, 2] -4.97% | activity, negative = cell killing [1, 3] 3.89% | activity, negative = cell killing [1, 4] -16.9% | activity, negative = cell killing [1, 5] 0.308% | Potency (astro)

C[C@@H]1CCN(C(=O)[C@H](CCCN=C(N)N)NS(=O)(=O)c2cccc3c2NC[C@H](C)C3)[C@@H](C(=O)O)C1
inactive: Potency (Tov-21-G) | Potency (Tov112D) | activity, negative = cell killing [1, 2] 7.31% | activity, negative = cell killing [1, 3] -6.42% | activity, negative = cell killing [1, 4] -6.41% | activity, negative = cell killing [1, 5] -2.45% | Potency (astro)

NC(CSCC(=O)O)C(=O)O (stereo unspecified)
inactive: Potency (Tov-21-G) | Potency (Tov112D) | activity, negative = cell killing [1, 2] -1.36% | activity, negative = cell killing [1, 3] -6.13% | activity, negative = cell killing [1, 4] -25.4% | activity, negative = cell killing [1, 5] -7.6% | Potency (astro)

CCCCC/C(C=O)=C\c1ccccc1
inactive: Potency (Tov-21-G) | Potency (Tov112D) | activity, negative = cell killing [1, 2] -2.87% | activity, negative = cell killing [1, 3] -16.9% | activity, negative = cell killing [1, 4] -24.2% | activity, negative = cell killing [1, 5] -7.86% | Potency (astro)

O=c1[nH]c(=O)c2[nH]c(=O)[nH]c2[nH]1
inactive: activity change, negative = cytotoxicity (Tov-21-G) 19.2% [at 11.6 µM] | activity change, negative = cytotoxicity (Tov112D) -0.835% [at 11.6 µM] | activity, negative = cell killing [1, 2] -17.6% and -20.9% | activity, negative = cell killing [1, 3] 16.7% and -10.4% | activity, negative = cell killing [1, 4] -18.4% and -8.7% | activity, negative = cell killing [1, 5] -21% and -10.6% | Potency (astro)

CCOc1ccc2ccccc2c1C(=O)N[C@@H]1C(=O)N2[C@@H]1SC(C)(C)[C@@H]2C(=O)O
inactive: Potency (Tov-21-G) | Potency (Tov112D) | activity, negative = cell killing [1, 6] 10.1% | activity, negative = cell killing [1, 7] -3.6% | activity, negative = cell killing [1, 8] -26.3% | activity, negative = cell killing [1, 9] -12.7% | Potency (astro)

COc1cc2[nH]c(=O)[nH]c(=O)c2cc1OC
inactive: Potency (Tov-21-G) | Potency (Tov112D) | activity, negative = cell killing [1, 6] -13.5% | activity, negative = cell killing [1, 7] -9.77% | activity, negative = cell killing [1, 8] 1.35% | activity, negative = cell killing [1, 9] -29.6% | Potency (astro)

CC1(C)CO[C@@H](CC(=O)O)CN1
inactive: Potency (Tov-21-G) | Potency (Tov112D) | activity, negative = cell killing [1, 2] -8.88% | activity, negative = cell killing [1, 3] -5.5% | activity, negative = cell killing [1, 4] -28.2% | activity, negative = cell killing [1, 5] -15.1% | Potency (astro)

O=C(Oc1ccccc1C(=O)O)c1ccccc1O
inactive: Potency (Tov-21-G) | Potency (Tov112D) | activity, negative = cell killing [1, 2] -6.94% | activity, negative = cell killing [1, 3] -16.8% | activity, negative = cell killing [1, 4] -11.8% | activity, negative = cell killing [1, 5] 0.529% | Potency (astro)

CC(=O)Oc1c(C)c(C)c2c(c1C)CC[C@@](C)(CCC[C@H](C)CCC[C@H](C)CCCC(C)C)O2
inactive: Potency (Tov-21-G) | Potency (Tov112D) | activity, negative = cell killing [1, 2] -3.11% and -14.8% and -20.3% | activity, negative = cell killing [1, 3] -2.72% and -19.7% and -14.1% | activity, negative = cell killing [1, 4] -21.7% and -44.1% | activity, negative = cell killing [1, 5] -8.98% and 2.94% and -0.939% | Potency (astro)

NS(=O)(=O)c1cc2c(cc1C(F)(F)F)NC(Cc1ccccc1)NS2(=O)=O (stereo unspecified)
inactive: Potency (Tov-21-G) | Potency (Tov112D) | activity, negative = cell killing [1, 6] -4.97% | activity, negative = cell killing [1, 7] -2.05% | activity, negative = cell killing [1, 8] -0.808% | activity, negative = cell killing [1, 9] -15.9% | Potency (astro)

Cc1cc(O)cc2c1O[C@](C)(CCC[C@H](C)CCC[C@H](C)CCCC(C)C)CC2
inactive: Potency (Tov-21-G) | Potency (Tov112D) | activity, negative = cell killing [1, 5] -14.5% | Potency (astro)
active: Potency ([1]; tumour line A) 5.01 µM | Potency ([1]; tumour line B) 17.8 µM | Potency ([1]; tumour line D) 35.5 µM

O=c1cc(CO)occ1O
inactive: Potency (Tov-21-G) | Potency (Tov112D) | activity, negative = cell killing [1, 2] -1.08% and -4.58% | activity, negative = cell killing [1, 3] 14.9% and -7.17% | activity, negative = cell killing [1, 4] -25.5% and -9.07% | activity, negative = cell killing [1, 5] -15.8% and 18.8% | Potency (astro)

NC(=O)NNc1ccccc1
inactive: Potency (Tov-21-G) | Potency (Tov112D) | activity, negative = cell killing [1, 2] -9.66% and -3.84% | activity, negative = cell killing [1, 3] -10.5% and 5.37% | activity, negative = cell killing [1, 4] -34.9% | activity, negative = cell killing [1, 5] -25.2% and -16.9% | Potency (astro)

Cc1cc2c(cc1S(N)(=O)=O)S(=O)(=O)CCC2
inactive: Potency (Tov-21-G) | Potency (Tov112D) | activity, negative = cell killing [1, 6] 4.86% | activity, negative = cell killing [1, 7] -8.12% | activity, negative = cell killing [1, 8] 3.88% | activity, negative = cell killing [1, 9] -0.554% | Potency (astro)

O=C(O)c1ccccn1
inactive: Potency (Tov-21-G) | Potency (Tov112D) | activity, negative = cell killing [1, 2] -12% | activity, negative = cell killing [1, 3] -3.68% | activity, negative = cell killing [1, 4] -22.3% | activity, negative = cell killing [1, 5] 1.95% | Potency (astro)

O=C(O)c1ccccc1-c1ccc(C(F)(F)F)cc1
inactive: Potency (Tov-21-G) | Potency (Tov112D) | activity, negative = cell killing [1, 2] -7.48% | activity, negative = cell killing [1, 3] -6.37% | activity, negative = cell killing [1, 4] -14.4% | activity, negative = cell killing [1, 5] 1.99% | Potency (astro)
